# PubChem BioAssay (Tox21)
# “And” between values parts separate entries of the source, which are not always exact repeats. Equal entries are not always repeated. Inconclusive results are not listed. A call without a number means that no potency is given here. The source made the active and inactive calls. Unless noted, calls follow the shape of the full dose curve.
# Experiments:
# [1] = qHTS assay to identify small molecule agonists of the sonic hedgehog signaling (Shh) pathway (AID 1259368); also: nearly all actives have a fitted effect of over 15% in size; also: potency is read from the fitted curve at half-maximal effect
# Summary of the method: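 Cells of a mouse NIH/3T3 clone stably expressing luciferase under the Gli1 transcriptional response element are exposed to test chemicals for 24 hr at 37 C. Pathway activation is detected as a rise in luminescence.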
# [2] = qHTS assay to identify small molecule antagonists of the sonic hedgehog signaling (Shh) pathway (AID 1259369); also: nearly all actives have a fitted effect of over 45% in size; also: potency is read from the fitted curve at half-maximal effect
# Summary of the method: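 Cells are plated and held 4hr at 37 C, compounds (DMSO) are pinned in, conditioned medium is added to stimulate the pathway, and after 24hr luciferase reagent is added for 30min before luminescence is read.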
# [3] = biological target: Estrogen receptor beta (Homo sapiens) (UniProt Q92731); test: qHTS assay to identify small molecule agonists of the estrogen receptor beta (ER-beta) signaling pathway (AID 1259377; active = well fitted activation curve with a large enough effect in the signal ratio in the repeat runs, not every such curve was filed as active; the % refers to the signal ratio; also: potency is read from the fitted curve at half-maximal effect)
# Sequence of Estrogen receptor beta (Homo sapiens) (Q92731 whole entry, looked up): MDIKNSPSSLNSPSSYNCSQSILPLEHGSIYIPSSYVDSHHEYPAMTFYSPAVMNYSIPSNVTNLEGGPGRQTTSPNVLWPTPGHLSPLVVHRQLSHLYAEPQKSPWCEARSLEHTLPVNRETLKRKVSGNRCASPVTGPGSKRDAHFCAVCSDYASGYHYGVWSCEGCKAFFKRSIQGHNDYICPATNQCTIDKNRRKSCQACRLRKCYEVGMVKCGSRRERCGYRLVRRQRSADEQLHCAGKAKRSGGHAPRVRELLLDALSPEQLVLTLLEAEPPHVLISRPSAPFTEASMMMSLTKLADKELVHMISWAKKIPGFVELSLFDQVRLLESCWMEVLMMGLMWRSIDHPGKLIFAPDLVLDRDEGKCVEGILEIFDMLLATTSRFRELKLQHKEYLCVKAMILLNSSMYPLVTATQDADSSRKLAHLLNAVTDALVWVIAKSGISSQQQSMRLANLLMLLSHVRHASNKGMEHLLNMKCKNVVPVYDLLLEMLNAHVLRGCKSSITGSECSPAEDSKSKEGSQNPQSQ
# Summary of the method: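 Ratiometric beta-lactamase FRET read-out came after 2 h substrate loading at room temperature. It followed 16 h compound treatment at 37C of GripTite HEK293T cells carrying a UAS-bla reporter, plated in 2% charcoal-stripped FBS medium.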
# [4] = qHTS assay to identify small molecule agonists of the androgen receptor (AR) signaling pathway in the presence of an antagonist - cell viability counter screen (AID 1259379; active = well fitted curve in the direction sought with a large enough effect in the repeat runs; an effect the other way counts as inactive or inconclusive;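 also: MDA-kb2 human breast cancer cells carrying an MMTV luciferase reporter; series mostly up to about 92 µM; nearly all actives have a fitted effect of over 25% in size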)
# Summary of the method: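 Cytotoxicity is assessed by CellTiter-Fluor in MDA-kb2 cells carrying an MMTV-driven luciferase reporter. Cells receive 3.0uM nilutamide plus compounds at 15 concentrations and incubate 16 hr at 37C without CO2 before fluorescence reading.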
# [5] = qHTS assay to identify small molecule agonists of the estrogen receptor beta (ER-beta) signaling pathway - cell viability counter screen (AID 1259380; active = well fitted curve in the direction sought with a large enough effect in the repeat runs; an effect the other way counts as inactive or inconclusive; also: nearly all actives have a fitted effect of over 30% in size; also: potency is read from the fitted curve at half-maximal effect)
# Summary of the method: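 Cytotoxicity is measured in parallel with the reporter screen: after 16 hr compound exposure at 37C and a 2 hr LiveBLAzer step, CellTiter-Glo is added to the same ER-beta-UAS-bla HEK293T wells and luminescence read after 30 min.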
# [6] = biological target: Androgen receptor (Homo sapiens) (UniProt P10275); test: qHTS assay to identify small molecule agonists of the androgen receptor (AR) signaling pathway in the presence of an antagonist (AID 1259381); also: nearly all actives have a fitted effect of over 15% in size
# Sequence of Androgen receptor (Homo sapiens) (P10275 whole entry, looked up): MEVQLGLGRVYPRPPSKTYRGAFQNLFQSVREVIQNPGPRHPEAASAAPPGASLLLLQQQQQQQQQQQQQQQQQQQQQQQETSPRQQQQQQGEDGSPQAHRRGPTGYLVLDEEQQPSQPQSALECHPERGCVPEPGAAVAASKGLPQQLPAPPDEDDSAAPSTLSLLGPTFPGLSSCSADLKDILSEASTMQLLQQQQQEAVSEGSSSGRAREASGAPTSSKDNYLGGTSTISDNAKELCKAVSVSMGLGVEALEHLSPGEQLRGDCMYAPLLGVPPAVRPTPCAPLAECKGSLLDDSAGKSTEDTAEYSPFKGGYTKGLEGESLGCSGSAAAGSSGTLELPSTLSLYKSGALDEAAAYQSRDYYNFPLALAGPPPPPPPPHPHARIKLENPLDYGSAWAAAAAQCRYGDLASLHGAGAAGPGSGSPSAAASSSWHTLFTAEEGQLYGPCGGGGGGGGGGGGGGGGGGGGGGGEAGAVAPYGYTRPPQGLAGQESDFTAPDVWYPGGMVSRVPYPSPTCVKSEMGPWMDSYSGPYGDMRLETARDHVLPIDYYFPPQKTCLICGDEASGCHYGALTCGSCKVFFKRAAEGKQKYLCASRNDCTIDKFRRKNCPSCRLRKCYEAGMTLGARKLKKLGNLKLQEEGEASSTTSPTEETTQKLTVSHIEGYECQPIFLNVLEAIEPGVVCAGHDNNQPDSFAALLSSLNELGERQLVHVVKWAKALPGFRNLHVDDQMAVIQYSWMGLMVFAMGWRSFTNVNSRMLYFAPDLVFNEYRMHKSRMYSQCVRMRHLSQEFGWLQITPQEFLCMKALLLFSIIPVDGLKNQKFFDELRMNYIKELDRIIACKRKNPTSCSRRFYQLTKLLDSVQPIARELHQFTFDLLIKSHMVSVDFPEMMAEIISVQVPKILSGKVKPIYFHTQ
# Summary of the method: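 Agonist-mode confirmation screen: human MDA-kb2 cells stably expressing luciferase under an MMTV promoter bearing AR and GR response elements, co-treated with 3.0uM nilutamide (final). Luminescence measured after 16hr compound incubation.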
# [7] = qHTS assay to identify small molecule agonists of the estrogen receptor alpha (ER-alpha) signaling pathway in the presence of an antagonist - cell viability counter screen (AID 1259386; active = well fitted curve in the direction sought with a large enough effect in the repeat runs; an effect the other way counts as inactive or inconclusive;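 also: series mostly up to about 92 µM; cells exposed to compounds for 22 h at 37 °C before the viability read; nearly all actives have a fitted effect of over 30% in size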)
# Summary of the method: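 Cytotoxicity was measured in parallel with the ERE-luciferase agonist screen, in the same wells. The cells were VM7Luc4E2, which endogenously express ER-alpha, and treatment was with compounds plus 10.0nM ICI-182,780 for 22hr.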
# [8] = biological target: Progesterone receptor (Homo sapiens) (UniProt P06401); test: qHTS assay to identify small molecule agonists of the progesterone receptor (PR) signaling pathway (AID 1346784); also: nearly all actives have a fitted effect of over 30% in size
# Sequence of Progesterone receptor (Homo sapiens) (P06401 whole entry, looked up): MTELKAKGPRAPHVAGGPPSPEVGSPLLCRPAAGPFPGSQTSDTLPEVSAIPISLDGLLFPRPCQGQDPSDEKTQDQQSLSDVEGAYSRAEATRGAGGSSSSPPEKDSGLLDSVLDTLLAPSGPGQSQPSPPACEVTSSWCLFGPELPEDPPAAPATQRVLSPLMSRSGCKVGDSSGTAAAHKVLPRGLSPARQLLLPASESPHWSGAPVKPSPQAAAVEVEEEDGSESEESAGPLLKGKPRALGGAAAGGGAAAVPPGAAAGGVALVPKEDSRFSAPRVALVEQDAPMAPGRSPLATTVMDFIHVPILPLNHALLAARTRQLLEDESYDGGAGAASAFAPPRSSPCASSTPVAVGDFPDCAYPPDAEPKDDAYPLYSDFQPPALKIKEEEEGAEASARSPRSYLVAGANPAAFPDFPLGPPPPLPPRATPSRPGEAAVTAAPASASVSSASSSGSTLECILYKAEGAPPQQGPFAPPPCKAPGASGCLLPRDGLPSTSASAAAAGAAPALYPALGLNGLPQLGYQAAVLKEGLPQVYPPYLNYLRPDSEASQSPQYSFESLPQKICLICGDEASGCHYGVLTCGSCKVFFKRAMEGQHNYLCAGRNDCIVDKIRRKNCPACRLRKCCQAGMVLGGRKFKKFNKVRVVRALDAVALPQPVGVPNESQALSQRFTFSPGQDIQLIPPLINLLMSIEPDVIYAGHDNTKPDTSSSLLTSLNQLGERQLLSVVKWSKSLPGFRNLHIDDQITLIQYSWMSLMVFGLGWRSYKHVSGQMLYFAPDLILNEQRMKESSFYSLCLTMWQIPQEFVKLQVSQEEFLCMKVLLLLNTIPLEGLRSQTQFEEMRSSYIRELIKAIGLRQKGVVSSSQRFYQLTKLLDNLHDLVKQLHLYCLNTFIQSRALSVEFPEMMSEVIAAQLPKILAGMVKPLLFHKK
# Summary of the method: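 Agonist qHTS: compounds pinned onto 3,000 PR-UAS-bla HEK 293T cells per well in charcoal-stripped serum medium, 16hr at 37C, then beta-lactamase activity measured by LiveBLAzer FRET fluorescence after 2 hours at room temperature.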
# [9] = qHTS assay to identify small molecule antagonists of the TGF-beta/Smad signaling pathway - cell viability counter screen (AID 1346824; active = well fitted curve in the direction sought with a large enough effect in the repeat runs; an effect the other way counts as inactive or inconclusive; also: nearly all actives have a fitted effect of over 50% in size)
# Summary of the method: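 Cytotoxicity counter-screen run in the same wells as the beta-lactamase Smad reporter read: CellTiter-Glo luminescence after 30 min at room temperature. HEK 293T SBE-bla cells had 5 hr compound exposure at 37 C with TGF-beta1 (0.25 ng/mL stock).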
# [10] = qHTS assay to identify small molecule antagonists of the estrogen receptor beta (ER-beta) signaling pathway - cell viability counter screen (AID 1259382; active = well fitted curve in the direction sought with a large enough effect in the repeat runs; an effect the other way counts as inactive or inconclusive; also: nearly all actives have a fitted effect of over 55% in size; also: potency is read from the fitted curve at half-maximal effect)
# Summary of the method: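 Cytotoxicity counter screen multiplexed with the beta-lactamase antagonist assay: GripTite HEK293T ER-beta-bla cells were treated 16 hr with test chemicals in the presence of 1nM 17-beta-estradiol, and viability was measured by CellTiter-Glo.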
# [11] = biological target: Estrogen receptor (Homo sapiens) (UniProt P03372); test: qHTS assay to identify small molecule agonists of the estrogen receptor alpha (ER-alpha) signaling pathway in the presence of an antagonist (AID 1259383); also: nearly all actives have a fitted effect of over 15% in size; also: potency is read from the fitted curve at half-maximal effect; as to activation: top concentration of the series differs between compounds
# Sequence of Estrogen receptor (Homo sapiens) (P03372 whole entry, looked up): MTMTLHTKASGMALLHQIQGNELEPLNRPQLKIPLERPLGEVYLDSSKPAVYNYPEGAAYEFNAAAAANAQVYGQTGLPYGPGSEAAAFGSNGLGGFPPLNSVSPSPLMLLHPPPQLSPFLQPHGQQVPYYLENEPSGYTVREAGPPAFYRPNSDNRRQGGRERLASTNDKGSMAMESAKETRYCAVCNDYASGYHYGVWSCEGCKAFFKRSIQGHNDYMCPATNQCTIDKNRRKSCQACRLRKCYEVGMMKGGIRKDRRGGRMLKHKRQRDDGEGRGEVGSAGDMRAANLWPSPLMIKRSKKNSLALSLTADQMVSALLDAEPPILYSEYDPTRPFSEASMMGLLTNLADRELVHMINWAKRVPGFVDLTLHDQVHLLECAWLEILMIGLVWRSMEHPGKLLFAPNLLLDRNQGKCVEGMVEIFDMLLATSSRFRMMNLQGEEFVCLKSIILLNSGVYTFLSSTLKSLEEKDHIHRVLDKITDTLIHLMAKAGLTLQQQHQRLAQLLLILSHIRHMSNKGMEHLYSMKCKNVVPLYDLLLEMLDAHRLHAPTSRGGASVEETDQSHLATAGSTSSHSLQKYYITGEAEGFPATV
# Summary of the method: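 Agonist-mode confirmation in the presence of the ER antagonist ICI-182,780 at 10.0nM final. Breast-derived VM7Luc4E2 reporter cells were exposed to compounds for 22hr, and ERE-driven luciferase was quantified by luminescence.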
# [12] = qHTS assay to identify small molecule agonists or antagonists of the thyroid stimulating hormone receptor (TSHR) signaling pathway - wild type cell line counter screen (AID 1259384)
# Summary of the method: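 Counter screen in untransfected Hek293: compounds (15-point titration, triplicate) plus phosphodiesterase inhibitor Ro20-1724 added after 18 h plating; 30 min RT. Intracellular cAMP via competitive d2/cryptate immunoassay, 1 h incubation.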
# [13] = biological target: Thyrotropin receptor (Homo sapiens) (UniProt P16473); test: qHTS assay to identify small molecule antagonists of the thyroid stimulating hormone receptor (TSHR) signaling pathway (AID 1259385); also: nearly all actives have a fitted effect of over 20% in size; also: potency is read from the fitted curve at half-maximal effect
# Sequence of Thyrotropin receptor (Homo sapiens) (P16473 whole entry, looked up): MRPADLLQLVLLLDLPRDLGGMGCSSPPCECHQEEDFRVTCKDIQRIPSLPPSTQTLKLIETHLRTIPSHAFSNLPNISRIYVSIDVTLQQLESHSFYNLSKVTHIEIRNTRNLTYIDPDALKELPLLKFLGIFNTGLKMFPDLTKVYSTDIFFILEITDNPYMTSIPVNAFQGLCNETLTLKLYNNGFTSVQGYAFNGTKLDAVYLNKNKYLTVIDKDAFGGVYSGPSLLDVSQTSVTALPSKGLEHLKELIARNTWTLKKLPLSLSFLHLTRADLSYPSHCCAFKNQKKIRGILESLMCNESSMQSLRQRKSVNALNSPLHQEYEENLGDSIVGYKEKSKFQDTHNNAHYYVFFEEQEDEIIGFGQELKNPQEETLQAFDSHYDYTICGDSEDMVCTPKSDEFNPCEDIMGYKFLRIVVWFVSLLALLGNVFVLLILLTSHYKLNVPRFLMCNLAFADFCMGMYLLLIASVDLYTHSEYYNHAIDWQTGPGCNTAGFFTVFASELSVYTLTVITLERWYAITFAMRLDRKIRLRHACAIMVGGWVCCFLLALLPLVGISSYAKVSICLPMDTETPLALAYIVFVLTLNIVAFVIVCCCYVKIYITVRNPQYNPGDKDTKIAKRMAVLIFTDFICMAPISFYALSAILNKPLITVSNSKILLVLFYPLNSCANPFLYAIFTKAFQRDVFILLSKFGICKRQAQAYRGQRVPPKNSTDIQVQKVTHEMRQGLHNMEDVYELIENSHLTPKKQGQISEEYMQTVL
# Summary of the method: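 Antagonist mode: compound-treated TSHR-expressing HEK293 cells were stimulated with 1.5 ng/mL TSH (final) in presence of Ro20-1724 for 30 min at RT. HTRF cAMP detection after 1 h; each compound tested at 15 concentrations, triplicate.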
# [14] = qHTS assay to identify small molecule agonists of the progesterone receptor (PR) signaling pathway - cell viability counter screen (AID 1346799); also: nearly all actives have a fitted effect of over 45% in size; also: potency is read from the fitted curve at half-maximal effect
# Summary of the method: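 Cytotoxicity measured by CellTiter-Glo luminescence (30 min, RT) in the same wells as the PR beta-lactamase agonist read. Those HEK293T cells had 16 h compound treatment at 37 C in 2% charcoal-stripped FBS medium.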
# [15] = qHTS assay to identify small molecule agonists of the TGF-beta/Smad signaling pathway - cell viability counter screen (AID 1346829; active = well fitted curve in the direction sought with a large enough effect in the repeat runs; an effect the other way counts as inactive or inconclusive; also: top concentration of the series differs between compounds; nearly all actives have a fitted effect of over 45% in size)
# Summary of the method: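 Compound-treated SBE-bla HEK 293T cells (5 hr, 37 C) were assessed for viability with CellTiter-Glo in parallel with the reporter read.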
# [16] = qHTS assay to identify small molecule agonists of the TGF-beta/Smad signaling pathway (AID 1346859; active = well fitted activation curve with a large enough effect in the signal ratio in the repeat runs, not every such curve was filed as active; the % refers to the signal ratio; also: series mostly up to about 77 µM)
# Summary of the method: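 Fluorescence (ex 405 nm; em 460 and 530 nm) was read 2 h after LiveBLAzer FRET substrate at RT. The preceding compound treatment of overnight-plated SBE-bla HEK293T cells lasted 5 h at 37 C.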
# [17] = biological target: Thyrotropin-releasing hormone receptor (Homo sapiens) (UniProt P34981); test: qHTS assay to identify small molecule antagonists of the thyrotropin-releasing hormone receptor (TRHR) signaling pathway (AID 1346877; active = well fitted inhibition curve with a large enough effect in the repeat runs, not every such curve was filed as active; also: series mostly up to about 51 µM)
# Sequence of Thyrotropin-releasing hormone receptor (Homo sapiens) (P34981 whole entry, looked up): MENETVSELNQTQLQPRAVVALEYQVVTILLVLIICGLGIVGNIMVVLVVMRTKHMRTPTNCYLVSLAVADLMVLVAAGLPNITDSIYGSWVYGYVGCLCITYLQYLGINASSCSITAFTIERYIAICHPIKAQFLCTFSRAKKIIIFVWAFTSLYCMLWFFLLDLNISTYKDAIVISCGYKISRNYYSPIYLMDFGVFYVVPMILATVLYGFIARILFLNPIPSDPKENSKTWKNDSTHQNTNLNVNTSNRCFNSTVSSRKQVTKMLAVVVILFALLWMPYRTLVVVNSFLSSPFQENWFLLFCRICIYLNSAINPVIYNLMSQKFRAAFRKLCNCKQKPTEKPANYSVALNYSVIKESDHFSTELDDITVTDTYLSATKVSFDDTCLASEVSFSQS
# Summary of the method: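 Antagonism is measured as suppression of the calcium response to 1 nM TRH in TRHR-HEK293 cells that have been dye-loaded for 2 h at 37 °C after overnight plating. Each compound is tested at 15 concentrations in triplicate.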
# [18] = biological target: Estrogen receptor beta (Homo sapiens) (UniProt Q92731); test: qHTS assay to identify small molecule antagonists of the estrogen receptor beta (ER-beta) signaling pathway (AID 1259378; active = well fitted inhibition curve with a large enough effect in the signal ratio in the repeat runs, not every such curve was filed as active; the % refers to the signal ratio; also: potency is read from the fitted curve at half-maximal effect)
# Summary of the method: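 Antagonist mode: compounds added to beta-lactamase reporter HEK293T ER-beta-UAS cells stimulated with E2 (1nM final), 16 hr at 37C. LiveBLAzer B/G FRET substrate, 2 hours room temperature, fluorescence read-out.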
# [19] = biological target: Progesterone receptor (Homo sapiens) (UniProt P06401); test: qHTS assay to identify small molecule antagonists of the progesterone receptor (PR) signaling pathway (AID 1346795; active = well fitted inhibition curve with a large enough effect in the signal ratio in the repeat runs, not every such curve was filed as active; the % refers to the signal ratio)
# Summary of the method: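 Antagonist mode with agonist R5020 at 1 nM final and 16 hr incubation at 37C. Reporter was beta-lactamase driven by UAS in HEK293T (PR-UAS-bla), 2% charcoal-stripped serum; signal from LiveBLAzer FRET substrate, 2 hr at room temperature.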
# [20] = qHTS assay to identify small molecule antagonists of the progesterone receptor (PR) signaling pathway - cell viability counter screen (AID 1346798; active = well fitted curve in the direction sought with a large enough effect in the repeat runs; an effect the other way counts as inactive or inconclusive; also: nearly all actives have a fitted effect of over 50% in size; also: potency is read from the fitted curve at half-maximal effect)
# Summary of the method: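 Cytotoxicity read as CellTiter-Glo luminescence (30 min, room temperature) in the same wells as the beta-lactamase readout. HEK293T PR-UAS-bla cells in charcoal-stripped 2% FBS received compound and R5020, then 16 h at 37C, 5% CO2.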
Structure (SMILES),Potency [1],Potency [2],Potency [3],Potency [4],Potency [5],Potency [6],Potency [7],Potency [8],Potency [9],Potency [10],Potency [11],outcome [12],Potency [13],Potency [14],Potency [15],Potency [16],outcome [17],Potency [18],Potency [19],Potency [20]
CCOc1cccc(-n2cc(C(=O)N3CCN(c4cc(C(=O)O)c5ccccc5c4)CC3)nc2-c2ccc(C)cc2)c1,inactive,inactive,inactive,inactive,14.7 µM (active),inactive,inactive,inactive,inactive,,,,,,,,,,,
NC1[C@H]2CN(c3nc4c(cc3F)c(=O)c(C(=O)O)cn4-c3ccc(F)cc3F)C[C@@H]12 (some centres undefined),inactive,29.8 µM (active),,inactive,inactive,inactive,inactive,,,inactive,inactive,inactive,inactive,inactive,inactive,inactive,inactive,,,
C[C@]12CC[C@@H]3c4ccc(O)cc4CC[C@H]3[C@@H]1CC[C@@H]2OC(=O)CCC1CCCC1,inactive,13.3 µM (active),2.2 nM (active) and 2.7 nM (active),inactive,61.1 µM (active) and 29.8 µM (active),,inactive,inactive,inactive,inactive,4.9 nM (active) and 4.2 nM (active),inactive,inactive,,inactive,inactive,inactive,,,
O=C(Nc1cccc2c(=O)cc(-c3nn[nH]n3)oc12)c1ccc(OCCCCc2ccccc2)cc1,inactive,inactive,inactive,inactive,10.6 µM (active),,inactive,inactive,inactive,,,inactive,inactive,,inactive,,inactive,inactive,inactive,inactive
O=C1Cc2ccccc2N1c1c(Cl)cccc1Cl,inactive,inactive,inactive,,19.3 µM (active),inactive,inactive,inactive,inactive,inactive,inactive,inactive,,,inactive,inactive,,54.5 µM (active),,
OC[C@H]1O[C@@H](n2cnc3c(=S)nc[nH]c32)[C@H](O)[C@@H]1O,inactive,inactive,inactive,inactive,2.11 µM (active),,,inactive,,,inactive,inactive,inactive,,,inactive,inactive,,,
NNC(=O)CP(=O)(c1ccccc1)c1ccccc1,inactive,inactive,inactive,inactive,,,inactive,inactive,inactive,inactive,,inactive,inactive,inactive,inactive,inactive,,inactive,inactive,inactive
CCCCOc1ccc(OCCCN2CCOCC2)cc1,inactive,13.3 µM (active),inactive,inactive,,,inactive,,inactive,inactive,inactive,inactive,inactive,inactive,inactive,inactive,,inactive,,inactive
CS(=O)(=O)c1ccc(-c2cn3ccccc3n2)cc1,11.9 µM (active),33.5 µM (active),inactive,inactive,,inactive,inactive,inactive,inactive,,inactive,inactive,inactive,,inactive,inactive,,,,29.8 µM (active)
Clc1cc(Cl)nc(Cl)n1,inactive,inactive,inactive,,inactive,,inactive,inactive,inactive,inactive,,inactive,inactive,inactive,inactive,inactive,,inactive,inactive,inactive
C=C(C)[C@@H]1CCC2=CCC[C@@H](C)[C@]2(C)C1,inactive,24.3 µM (active),,inactive,inactive,inactive,,,inactive,inactive,inactive,inactive,inactive,,inactive,inactive,inactive,,inactive,
CN1CCCC(CC2c3ccccc3Sc3ccccc32)C1 (centres undefined),inactive,6.68 µM (active),,,18.8 µM (active),,inactive,inactive,inactive,11.9 µM (active),,inactive,29.8 µM (active),18.8 µM (active),inactive,inactive,inactive,13.3 µM (active),,18.8 µM (active)
O=C(CCCN1CC=C(n2c(=O)[nH]c3ccccc32)CC1)c1ccc(F)cc1,inactive,inactive,inactive,inactive,13.3 µM (active),,inactive,inactive,inactive,,,inactive,inactive,inactive,inactive,,inactive,inactive,inactive,inactive
